D1 PAM = enhances dopamine response at the human D1 receptor; P21728; HEK293 TREx D1 cells, calcium flux, dopamine EC20 potentiation; potentiation, % at 10 µM; 360,000 tested, 0.036% active; AID 504651; in the data active = potentiation above about 30%
Target sequence (P21728 whole entry, looked up): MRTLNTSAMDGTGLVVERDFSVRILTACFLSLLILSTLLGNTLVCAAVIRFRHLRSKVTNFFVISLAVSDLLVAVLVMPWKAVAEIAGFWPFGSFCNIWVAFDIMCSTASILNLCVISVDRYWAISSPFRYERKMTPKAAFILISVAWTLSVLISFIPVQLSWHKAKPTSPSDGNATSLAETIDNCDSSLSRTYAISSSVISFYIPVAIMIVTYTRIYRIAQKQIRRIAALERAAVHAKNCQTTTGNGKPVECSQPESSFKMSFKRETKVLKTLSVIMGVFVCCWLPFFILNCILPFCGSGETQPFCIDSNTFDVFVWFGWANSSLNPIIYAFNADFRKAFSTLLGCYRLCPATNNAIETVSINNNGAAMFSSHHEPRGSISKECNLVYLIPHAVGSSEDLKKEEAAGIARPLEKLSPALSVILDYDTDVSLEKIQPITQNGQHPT
D1 antag = human D1 dopamine receptor antagonism; 360,000 tested, 3.2% active; P21728; AID 504652; activity change, negative = inhibition, % at 10 µM; HEK293 TREx D1 cells, calcium flux, dopamine EC80; hits give low values; in the data active = activity change below about -30%
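Kinetic fluorescence of a calcium dye serves as the read-out. D1-expressing Hek293 Trex cells, induced overnight at 30 C, are exposed to compound for 180 s before an EC80 dopamine addition, then read 180 s further.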
DRD3 agonist = D3 dopamine receptor (human) agonism | 410,000 tested, 0.58% active | P35462 | D3R DiscoveRx beta-arrestin cells, luminescence, 90 min | max activation, %; in the data active = max activation above about 30%
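Agonist-mode cell screen: cells plated at 1500/well and incubated overnight at 37 °C, then exposed to library compounds for 90 min at 37 °C. Detection reagent was added for 30–60 min at room temperature, and luminescence was read.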
D3 antag = blocks the human D3 dopamine receptor; 360,000 tested, 2.5% active; max response, negative = inhibition, %; D3R cells, DiscoveRx beta-arrestin luminescence, antagonist mode; hits give low values; in the data active = max response below about -50%; inconclusive = no clear call, values can overlap the other calls
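Cells expressing the human receptor were seeded at 1500 cells/well, incubated overnight at 37 degrees C in 5% CO2, then exposed to library compounds with dopamine controls for 90 minutes at 37 degrees C before luminescent detection.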
D1 ag = activates the human D1 dopamine receptor | P21728 | 360,000 tested, 1% active | activation, % at 2 µM | HEK293 T-REx D1 cells, calcium flux, agonist mode; in the data active = activation above about 30%
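Inducible HEK293 T-REx D1 cells, force-coupled to calcium signalling, were plated at 4000 cells/well with tetracycline and held overnight at 30 C. After no-wash calcium dye loading, compound-evoked calcium rise over 180 s flagged agonists.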
Of the large screens only hits and unclear results are named; the others gave an inactive call; ! = not active in a repeat. Rows were chosen to be rich in hits. Some 6% of all compounds tested hit in one or more screens of this group.

CSc1cccc(NC(=S)NCCCN2CCN(c3ccc(F)cc3)CC2)c1	D1 antag -76.2
COc1ccc(OCc2nc3ccc(S(=O)(=O)Nc4ccccc4Cl)cc3[nH]2)cc1	D1 antag -57
COc1ccc(C(CNC(=O)c2cccc(S(=O)(=O)Nc3ccccc3OC)c2)N2CCCC2)cc1 (stereo not drawn)	D3 antag -65
CC[n+]1ccc(C)c2cc(P(=O)(c3ccccc3)c3ccccc3)ccc21	D3 antag -58
CCOC(=O)C(=O)Nc1ccccc1C(=O)NC(C)C	DRD3 agonist 38
COc1ccc(F)cc1C(=O)C1CCCN(Cc2cnc(N3CCCC3)s2)C1 (stereo not drawn)	D3 antag -59
O=C(Nc1ccc2c(c1)OCO2)N1CCN(c2ccccc2)CC1	none
CC1(C)CC(=O)C=C(c2ccc(Oc3ccccc3)cc2)C1	D3 antag -65 (no result: D1 antag)
CCOc1ccccc1CNCc1ccc(F)cc1	D1 antag -31
COc1ccc(-c2nn3c(=O)cc(CN4CCN(C(=O)c5ccc(C(C)(C)C)cc5)CC4)nc3s2)cc1	none (no result: D3 antag)
Cc1cc(C(=O)NN)c2cc(Br)ccc2n1	D1 antag -35
Cc1ccc2c(c1)-c1nc(-c3ccccc3)cc(-c3ccccc3)c1CO2	none (no result: D3 antag)
CCOc1ccc(S(=O)(=O)Nc2cccc(-c3ccc(OCC)nn3)c2)cc1	none (no result: D3 antag)
Cc1ccc(NC(=O)Cn2c(=O)n(Cc3ccc4c(c3)OCO4)c(=O)c3ccc(C(=O)NC4CCCCC4)cc32)cc1	none (no result: D3 antag)
COc1ccc(CNC(=O)c2ccc(NC(=O)N3CCCCc4ccccc43)cc2)c(OC)c1	none (no result: D3 antag)
COc1ccc(NC(=O)c2ccc(-c3ccc(-c4noc(C)n4)cc3C)cc2)cc1N1CCN(C)CC1	D1 antag -57
Cn1nc(C(F)(F)F)c(-c2cccc(C(F)(F)F)c2)c1NC(=O)c1ccco1	none
N#C/C(=C(/O)c1cccc(F)c1)c1nc2ccccc2s1	D1 antag -35
Cc1ccc(Cl)cc1N(C)C(=O)c1cc2ccc3cccnc3c2[nH]1	none (no result: D3 antag)
CCOC(=O)c1ccc(NC(=O)CN2C(=O)c3cccnc3Sc3ccccc32)cc1	none (no result: D3 antag)
CC(=O)OC1CC(C)N(C(=O)c2ccccc2)c2ccc(C)cc21 (stereo not drawn)	none
CCN(CC)CCC(c1ccc(OC)cc1)c1c(O)cc(OC)cc1OC (stereo not drawn)	D1 antag -32, D3 antag inconclusive
CC(C)CN(C(=O)COC(=O)c1ccc([N+](=O)[O-])o1)C1CCS(=O)(=O)C1 (stereo not drawn)	D1 antag -32
CC1CCCN(C(=O)Cn2c(=O)oc3cc(S(=O)(=O)N4CCCCC4)ccc32)C1 (stereo not drawn)	none
CCOc1cc2[nH]c(=O)n(CCCCC(=O)N3CCN(c4ccc(OC)cc4)CC3)c(=O)c2cc1OCC	none (no result: D3 antag)
Cc1noc(C)c1S(=O)(=O)N(CC(=O)NCc1ccc(F)cc1)c1ccc(C(C)C)cc1	D1 antag -35
COc1ccc(OCC(=O)Nc2ccc(NC(=O)c3ccco3)cc2)cc1	none
CC(C)C(=O)C1=Cc2cc([N+](=O)[O-])ccc2OC1N1CCOCC1 (stereo not drawn)	D3 antag inconclusive
Cc1ccc(NC(=O)C2CCC(CNS(=O)(=O)c3csc(C(N)=O)c3)CC2)cc1Cl (stereo not drawn)	none (no result: D3 antag)
CC1CN(C(=O)COC(=O)c2ccc(C#N)cc2)CC(C)O1 (stereo not drawn)	none
CN(C)C(=O)CSc1nnc(CCNC(=O)OC(C)(C)C)o1	D1 antag -33
COc1cccc(Cn2c(Oc3cc(C)cc(C)c3)nc3c2c(=O)n(C)c(=O)n3C)c1	none (no result: D3 antag)
CN(C(=O)Cn1nnc(-c2ccc(S(C)(=O)=O)cc2)n1)c1ccccc1	none (no result: D3 antag)
CCOc1ccccc1NC(=O)CN(CCc1ccccc1)S(=O)(=O)c1ccc(C)cc1	none (no result: D3 antag)
O=C(NCCN1CCN(c2ccccc2)CC1)Nc1ccccc1Br	D1 antag -32.7!, D3 antag -78.6
COc1cc(NC(=O)Cn2c(-c3ccccc3)cc(C(C)=O)c2C)cc(OC)c1	none (no result: D3 antag)
COc1ccc2oc(-c3ccc(NC(=O)c4ccc(Cl)cc4Cl)cc3)nc2c1	none (no result: D3 antag)
CCOC(=O)N1CCN(C(=O)CSc2ccc3nnc(-c4cccnc4)n3n2)CC1	D3 antag -98
Cc1cc2c(cc1S(=O)(=O)CCC(=O)N1CCCCC1C)OCC(=O)N2 (stereo not drawn)	none (no result: D3 antag)
CCCCN(CC)C(=O)CSc1nc2ccccc2c(=O)n1Cc1ccco1	none (no result: D3 antag)
COC(=O)c1cn(-c2ccccc2)nc1-c1ccc(OC)c(OC)c1	none
CCOc1ccccc1NC(=O)COC(=O)Cc1ccc(-c2ccccc2)cc1	D1 antag -37, D1 ag 39
O=C(Cn1nc(-c2ccccc2)nc(Cc2ccccc2)c1=O)Nc1ccccc1	none (no result: D3 antag)
COc1ccc(CN2CCN(Cc3ccccc3)C(CCO)C2)cc1OC (stereo not drawn)	D3 antag -71.9
CC(=O)c1cccc(NC(=O)c2noc3c2CCCC3)c1	none (no result: D3 antag)
Oc1ccc(Cl)cc1CNc1ccc(Br)cn1	none
N#CNC(=Nc1cccc(F)c1)SCc1ccccc1	none
O=C(NCCCN1CCc2ccccc2C1)Nc1ccc(Cl)cc1	D3 antag -91.5
CCc1cccc(C)c1NC(=O)CCCn1nc(C)c2sc3ccccc3c2c1=O	D1 antag -39 (no result: D3 antag)
COC(=O)C1CCN(CCCOc2ccc(CN3CCN(c4ccc([N+](=O)[O-])cc4)CC3)cc2)CC1	DRD3 agonist 32, D3 antag inconclusive
CC(=O)Nc1ccc(NC(=O)CCC(=O)OCC(=O)c2cccc([N+](=O)[O-])c2)cc1	D1 antag -67
CCOc1ccc(N(C)S(=O)(=O)c2ccc3c(c2)C(C)(C)C(=O)N3C)cc1	D1 antag -35.5 (no result: D3 antag)
Cc1ccc(NC(=O)c2nc(S(=O)(=O)Cc3ccc(F)cc3)ncc2Cl)cc1C	D1 antag -37 (no result: D3 antag)
Cc1cc(=O)[nH]c(-n2[nH]c3c(c2=O)CCCC3)n1	D1 antag -37.2
CC(C)CC(=O)NCc1nc2cccnc2n1Cc1ccccc1	none (no result: D3 antag)
Cc1ccc(CSc2ncc(Cl)c(C(=O)Nc3nnc(C)s3)n2)cc1	none (no result: D3 antag)
CCOc1ccc(NC(=O)CN2CCN(c3ccc(Cl)cc3)CC2)cc1	none (no result: D3 antag)
COc1ccc(/C=N/n2cc(-c3ccc(OC)cc3)nc2N)cc1	D1 antag -38.2
CSc1nc(SCC(N)=O)c2c3c(sc2n1)CN(C)CC3	D3 antag -54
CCOC(=O)c1c(N)sc2c1CCN(Cc1ccccc1)C2	none (no result: D1 PAM, D1 antag, D3 antag, D1 ag)

Compound activity from PubChem.
